From PubChem BioAssay
In the library only some 2.1% were active in any assay of this set; here they are far more common.
NSD2 inh = blocks human histone methyltransferase NSD2; AID 743445; inhibition, % at 12.5 µM; 0.54% of 310,000 active; O96028; NSD2 peptide methylation, AlphaScreen, 120 min; in the data active = inhibition above about 50%
PGC1a acetyl inh = PGC1a acetylation modulation, inhibitor mode; inhibition, % at 15.6 µM; 0.17% of 350,000 active; U2OS PGC1a acetylation, AlphaScreen anti-acetyl-lysine; with virally co-expressed GCN5 acetyltransferase;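 active = every replicate shows inhibition of at least 40%; inconclusive = mean inhibition at least 40% but some replicate below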;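 also: 0% = neutral control wells and 100% = positive control wells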
HIV Env fusion = HIV envelope-mediated fusion inhibition; 1.1% of 360,000 active; inhibition, % at 12.3 µM; HeLa-JRFL Env/CEM21 cell fusion, luciferase;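 active = mean replicate inhibition score of at least 50 and every replicate individually at or above 50; inconclusive = only one of the two criteria met; inactive = mean below 50 and not all replicates reaching 50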;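 also: 0% = plate neutral controls and 100% = maraviroc near 300 nM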
INS-1E GSIS act = GLuc luminescence reporter in INS-1E cells, primary screen for activators of glucose-dependent secretion of insulin | INS-1E GLuc reporter insulin secretion, 2-3 h | 0.61% of 370,000 active | activation, % at 16.6 µM | AID 743287;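 active = lowest replicate activation of at least 40%, so every replicate reaches that level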;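 also: 0% = median of neutral control wells and 100% = median of IBMX positive control wells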
AF4-AF9 inh = inhibitors of human MLL-AF4/AF9 interaction; AlphaScreen, biotin-AF4 peptide binding to FLAG-AF9; inhibition, % at 10 µM; 0.47% of 350,000 active; AID 651704;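 active = every replicate reaching a set inhibition limit, whatever the replicate mean, cut at about 25% in these data; inconclusive = mean inhibition reaches that limit but some replicates miss it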;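 also: 0% = plate neutral control median and 100% = total signal loss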
Target sequence (P42568 whole entry, looked up): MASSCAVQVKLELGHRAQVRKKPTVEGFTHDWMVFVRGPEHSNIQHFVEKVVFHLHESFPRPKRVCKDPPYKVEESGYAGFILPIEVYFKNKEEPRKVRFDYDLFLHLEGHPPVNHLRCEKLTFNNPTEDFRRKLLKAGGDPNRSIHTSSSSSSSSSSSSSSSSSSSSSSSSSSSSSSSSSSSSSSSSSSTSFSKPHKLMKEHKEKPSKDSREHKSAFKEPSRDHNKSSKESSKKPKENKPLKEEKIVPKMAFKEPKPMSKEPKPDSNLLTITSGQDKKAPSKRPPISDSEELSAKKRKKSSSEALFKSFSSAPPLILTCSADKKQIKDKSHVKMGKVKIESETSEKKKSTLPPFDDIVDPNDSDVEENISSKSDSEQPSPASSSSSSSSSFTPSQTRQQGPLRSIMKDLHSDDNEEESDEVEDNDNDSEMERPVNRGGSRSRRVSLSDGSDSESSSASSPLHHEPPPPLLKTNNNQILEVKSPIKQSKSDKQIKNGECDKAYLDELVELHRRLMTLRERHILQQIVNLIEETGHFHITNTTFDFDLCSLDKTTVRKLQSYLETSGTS
* marks the source's active call; other numbers are inactive results; u = inconclusive; x = no result given; [ ] = another dose, or the depositor's remark.

SMILES	NSD2 inh	PGC1a acetyl inh	HIV Env fusion	INS-1E GSIS act	AF4-AF9 inh
O=C(N/N=C/c1ccc(O)cc1O)c1ccncc1	4	x	8	-4	-2
CC(=O)NC(Cc1ccccc1)C(=O)NC1CCN(C(=O)c2cnccn2)CC1 (centres undefined)	-3	x	3	2	x
Cc1cc(C(=O)NC(C)CCC(C)C)c2ccccc2n1 (centres undefined)	-1	x	7	56*	-2
CN(C)C(=O)C[C@H]1C[C@H]2c3cc(NS(=O)(=O)c4ccc(F)cc4)ccc3O[C@H]2[C@H](CO)O1	x	1	30[16.7 µM]	-4	x
COCCNC(=O)c1cc(S(=O)(=O)N(C)C2CCCCC2)ccc1Cl	1	4	57*	-7	1
O=C(O)C[C@@H]1C[C@H]2c3cc(NS(=O)(=O)c4ccc(F)cc4)ccc3O[C@H]2[C@H](CO)O1	x	0	-14[16.7 µM]	8	-2
COc1ccc(-c2c(-c3ccccc3)c(C(=O)C(=O)NCCCN(C)C)n3ccc4cc(OC)c(OC)cc4c23)cc1OC	24	-17	10	-25	38*
CC(SCc1ccccc1)C(=O)N/N=C/c1cc2c(cc1Br)OCO2 (centres undefined)	4	-12	88*	x	x
CCOc1ccc(Nc2nc(N)nc(CCl)n2)cc1	1	6	-138	x	3
Cc1[nH]n(-c2ccccc2)c(=O)c1/C=N/NC(=O)c1cccc([N+](=O)[O-])c1	-2	5	x	x	x
C=CCn1c(SCC(=O)NCc2ccc3c(c2)OCO3)nc2scc(-c3ccc(F)cc3)c2c1=O	-8	-17	107*	112*	x
CNc1cccnc1C=NNC(N)=S	3	2	81*	2	6
COc1ccc(Oc2ccccc2C#N)cc1	2	-19	1	6	-1
CCCn1c(O)c(N=NC(=O)c2cccnc2)c2cc(Br)ccc21	-1	-18	12	41*	2
Cc1oc2c(Cl)c(Cl)c(O)c(CN(C)C)c2c1C(=O)c1ccc(Cl)cc1	6	11	64*	-24	13
Cc1nc2ccccc2c2oc(C(=O)N3CC(C)CC(C)C3)cc12 (centres undefined)	-6	-11	2	1	-1
Oc1c(Br)cc(Br)c2cccnc12	x	5	42	x	-4
CNC(=O)CSc1nc2cccnc2n1-c1ccc(F)cc1	-1	-12	-20	78*	0
CCc1n[nH]c(=S)n1/N=C/C(C)=C\c1ccccc1	4	x	56*	8	-1
C[C@H](C(=O)N(C)C[C@@H]1OCc2ccccc2-c2ccccc2C(=O)N([C@@H](C)CO)C[C@@H]1C)c1ccccc1	x	-8	58*[16.7 µM]	-4	1
Cc1ccc(NC(=O)c2ccc(Cl)c(S(=O)(=O)N3CCCCCC3)c2)nc1	-2	-11	61*	-2	3
COc1ccc(Cl)cc1C(Nc1cccnc1)c1ccc2cccnc2c1O (centres undefined)	-1	15	-26	-5	26*
Cc1ccc(C23OCCN2CCn2nc4ccccc4c23)cc1 (centres undefined)	x	1	18	6	-7
CCn1c(/C=C\c2ccccc2C)nc2ccccc2c1=O	-4	-3	-2	-4	31*
O=C(NCc1cccnc1)c1csc([C@H]2C[C@H](O)[C@@H](CO)O2)n1	0	0	-1	-3	-2
SMILES	NSD2 inh	PGC1a acetyl inh	HIV Env fusion	INS-1E GSIS act	AF4-AF9 inh
CCOc1ccccc1CNC(=O)Cn1ccc2cc(S(=O)(=O)N3CCCCCC3)ccc21	-5	-11	27	-24	0
CO[C@H]1CN(C)C(=O)c2ccc(NC(=O)Nc3cccc(F)c3)cc2OC[C@@H](C)N(C(C)=O)C[C@H]1C	x	15	65*[16.7 µM]	-8	4
C[C@H]1CN([C@@H](C)CO)C(=O)Cc2cc(NC(=O)Nc3ccc4c(c3)OCO4)ccc2O[C@@H]1CN(C)CC1CC1	x	x	14[16.7 µM]	-8	13
O=C(N/N=C/c1ccco1)c1ccccc1OCc1ccc(Br)cc1	2	x	-4	-2	1
C[C@H]1CN([C@@H](C)CO)C(=O)CCCn2nncc2CO[C@@H]1CN(C)C(=O)c1ccccc1	x	7	x	-7	-1
Cc1ccc(S(=O)(=O)N(C)C[C@@H]2OCCCC[C@@H](C)Oc3ccc(NC(=O)Nc4ccc(C(F)(F)F)cc4)cc3C(=O)N([C@H](C)CO)C[C@H]2C)cc1	x	3	57*[16.7 µM]	14	-5
CCCCCCC(=O)Nc1ccc(C(=O)N/N=C/c2cccnc2)cc1	-1	-417	3	16	x
Cc1sc(NC(=O)c2ccco2)nc1-c1ccc2c(c1)CC(C)N2C(=O)C1CC1 (centres undefined)	x	x	x	11	4
CCN(CC(=O)Nc1c(F)cccc1F)C(=O)c1cc([N+](=O)[O-])ccc1N1CCOCC1	0	x	-35	0	0
CC(C)CN(C(=O)c1ccc(S(=O)(=O)N2CCCC2)cc1)C1CCS(=O)(=O)C1 (centres undefined)	4	-4	x	2	-1
